± gives the standard deviation of the averaged measurements. In all, about 25,000 sequences were measured (“ln(normalized median fluorescence intensity)”: median about 8.9, highest 2% from about 10 on). For the sample, the highest values were picked, then their nearest neighbours and some sequences at random.

Experimental findings from the supplement of paper PMC11417369 are described below.

The subject of this experiment is PfAP2-LT AP2 domain (GST-tagged). Nature of the experiment: gcPBM binding intensity (ln(normalized median fluorescence intensity)); higher = stronger DNA binding. Summed up: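 GST-fused DNA-binding domains of P. falciparum, expressed in E. coli, were applied at about 25 μg on average for 1 h to an Agilent 4 × 180k array of primer-extended double-stranded 36-bp intergenic genomic probes and negative controls. Binding intensity is the highest Masliner-normalised natural-log median intensity across replicate spots of either probe orientation, measured with Alexa488 anti-GST antibody and a 488 nm scan.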
For the sequence “CATATACATCCACATACACACATACACCCATACACA [CACACA_site5038]”, the “gcPBM binding intensity (ln)” value worked out at 9.66 ± 0.28. For “GGAACGTTCATATTTCCACACACAAAAAATAAATAT [CACACA_site9101]” the value was 9.31 ± 0.57; for “ATACTTATGATAAATACACACTTGAAATTAAGGATT [CACACA_site4772]”, 8.85 ± 0.37; for “CACAAAAATAGACACACACACATATAAATAAATATA [CACACA_site6598]”, 9.7 ± 0.38.

Consider “AAGTAAAAAAATAGCACACACACAAAAACACAGACA [CACACA_site4839]”, for which the “gcPBM binding intensity (ln)” value turned out to be 10.1. For “TACACAAAAATAAACACACACACATATATATATATA [CACACA_site1000]” the value was 9.79 ± 0.23. For “ATATATATTTATATATGTACATATTTTTGTGTATTT [XGTACX_site1183]” the value was 9.14 ± 0.44. For “ATAGTATACGGACACACACACACACCGATATATATA [CACACA_site5032]” the value was 10.3 ± 0.38; for “TACACCCACCAACACACACACACACTAATAAAAAAA [CACACA_site8060]”, 10.1 ± 0.44. With “AAACTTGTAAGAAACACACACACACCCATATATATA [CACACA_site797]”, the “gcPBM binding intensity (ln)” value was determined as 9.96 ± 0.15.

Regarding “TAATACTTAATGAACACATGCACATATACATAGTAT [TGCATGCA_site496]”, the “gcPBM binding intensity (ln)” value came to 8.82 ± 0.47. With “AACGCACGAGGACACACACACATATTTATATTTATA [CACACA_site6608]” the figure was 9.82 ± 0.41.

For “TACAAAAATGTAGTCACACATATGTATACTTTTATG [CACACA_site5607]”, the “gcPBM binding intensity (ln)” value is 8.85 ± 0.42. With “TATTCCCCCAAACACACACACACACCCACATACCAC [CACACA_site2304]” the figure was 10.5 ± 0.13; with “ATAGTATACAGACACACACACACACCCATATATATA [CACACA_site1736]”, 10.2 ± 0.29. For “AATTTATAAAAGAAGAGGACACATATAAATATAAAT [XGTACX_site59]” the value was 8.78 ± 0.52; for “GATGAATAAATCAAAGCACACATACACCCACATATA [CACACA_site7986]”, 9.67 ± 0.13; for “TGAACACATACATACACACACACAAAAAAAAAAAAA [CACACA_site392]”, 9.76 ± 0.4. Take “ATTTTTTTTAAACGAAGTACAATTTGTGCATTGGAA [XGTACX_site8109]”: the “gcPBM binding intensity (ln)” value amounted to 8.45 ± 0.39.

As to “GAATATTAAACAAACACACACACATATATTTATATA [CACACA_site7563]”, the “gcPBM binding intensity (ln)” value is 9.73 ± 0.27. For “GTTAATATTTTTGGGGGTACTTAAAAAAAAAAAAAA [XGTACX_site1477]” the value was 8.525 ± 0.021. With “ATAATTATATAAATATATATAATATATATATGAAAA [XGTACX_negctrl_site357]”, the “gcPBM binding intensity (ln)” value worked out at 8.58 ± 0.58. For “GTGCTAAAAGTATATGCACACACATATATATGCACA [CACACA_site8472]” the value was 9.42 ± 0.31; for “TACAGATATAAACACACACACATATATATATATATA [CACACA_site4846]”, 10.05 ± 0.092; for “TAAAATTATTAATGAGTGCATTATAAAATCTATATA [GTGCAC_site9493]”, 8.38 ± 0.46.

On to “TATATATATATATATATATATATATATATATGTATA [TGCATGCA_negctrl_site17]”, for which the “gcPBM binding intensity (ln)” value is 9.8 ± 0.38. With “AAAAAAAATACATACACACACACACCCACATATATA [CACACA_site3561]” the figure was 10.13 ± 0.05. For “TATACACCCGGACACACACACATATATATATATATA [CACACA_site5030]” the value was 10.36 ± 0.028.

For “ACATTATATTTGGACTGTACTAATATATTGTTATAT [XGTACX_site5573]”, the “gcPBM binding intensity (ln)” value is 8.91 ± 0.42.

Turning to “TATACATACTCACCCACACACAAAAAAAAAAAAAAA [CACACA_site862]”, the “gcPBM binding intensity (ln)” value was determined as 9.28 ± 0.47. Turning to “CAAACAAACGGACACACACACACACCCAAAAATGAT [CACACA_site5363]”, the “gcPBM binding intensity (ln)” value amounted to 10.1 ± 0.18. For “CATACATACAAACACACACACACACCGATATATATA [CACACA_site8952]” the value was 10.29 ± 0.092; for “TTTGAAATATATTTAGTGCATATATATTGATTATAA [GTGCAC_site9604]”, 8.39 ± 0.38. In the case of “GGATTTTAATGAACACGTACATAAAATTAAATAAAT [XGTACX_site7023]”, the “gcPBM binding intensity (ln)” value was 8.73 ± 0.45.

As to “ATTGTTTTGTAATATGAAAAAATTGTGTAATGTGTC [CACACA_negctrl_site1510]”, the “gcPBM binding intensity (ln)” value is 8.72 ± 0.4. With “TATTTTTTTAATAACTGTACTTTTTTGTCAAATGGA [XGTACX_site4179]” the figure was 8.32 ± 0.49; with “ACTATATTTCTATAATGTACAAAAATAAATCATATG [XGTACX_site3337]”, 8.64 ± 0.39. With “ATATATATATATATATGTACATATGTATATTTTTTT [XGTACX_site1299]” the figure was 9.77 ± 0.44; with “TTTTTTTTAGTATGAACACACATATAGATTATAAAA [CACACA_site7391]”, 8.35 ± 0.41. For “TATATATATATTATATGTACGTATGTATGTATATAT [XGTACX_site6451]” the value was 8.88 ± 0.3; for “AAAAAAAACAAATACACACGCACACCGAAAAAAAAA [CACACA_site803]”, 9.6 ± 0.39. Regarding “CATATATATATATATTGTACAAGATTGTTTTTTTAT [XGTACX_site3913]”, the “gcPBM binding intensity (ln)” value came to 8.79 ± 0.3. With “ATAAAATAAAACAACACACACGAATGTATAAATATA [CACACA_site4643]”, the “gcPBM binding intensity (ln)” value was 9.53 ± 0.36. With “ACAAGGAATATATAAGATAATTTTAAATATAACACG [CACACA_negctrl_site1734]” the figure was 8.73 ± 0.51; with “CTAGCAAATACATACACACACACACCCATACATATA [CACACA_site3496]”, 9.95 ± 0.18. With “CACGCATACGGACACACACACACACCGATATATATA [CACACA_site4521]” the figure was 9.89 ± 0.33; with “ATATATTTTGTTATGGTGCGTAAGAAATATATTCTT [GTGCAC_site9825]”, 8.73 ± 0.43. As to “AAGCATACATCAAGCACACACACACCCACACCCACA [CACACA_site372]”, the “gcPBM binding intensity (ln)” value turned out to be 10.3 ± 0.42.
